In PubChem BioAssay (NCI):
About 83,000 compounds went through this panel and 20% of them were active in at least one assay; those are over-represented in the sample as a whole.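 Step 1: grow cells in 96-well plates. Step 2: add test compound at a single concentration. Step 3: incubate 48 h. Step 4: record percent growth.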 Calls of active or inactive are those of the source. Rule for the calls: active = growth percent below 10; inactive = the rest.

Key:
Test in all cases: NCI-60 one-dose screen, 48 h (100 = growth as untreated, 0 = no growth, -100 = all killed)
Conditions in all cases: 10 µM unless noted
[1] = test system: DU-145 prostate
[2] = test system: MALME-3M melanoma
[3] = test system: MDA-MB-231 breast
[4] = test system: RXF 393 renal
[5] = test system: SF-268 CNS
[6] = test system: SF-295 CNS
[7] = test system: SF-539 CNS
[8] = test system: UACC-257 melanoma
[9] = test system: M14 melanoma
[10] = test system: HCT-15 colon
[11] = test system: HT29 colon
[12] = test system: SNB-75 CNS
[13] = test system: SNB-19 CNS
[14] = test system: U251 CNS
[15] = test system: PC-3 prostate
[16] = test system: SK-MEL-5 melanoma
[17] = test system: UACC-62 melanoma
[18] = test system: LOX IMVI melanoma
[19] = test system: SK-MEL-28 melanoma

Measured: growth

Oc1ccc(OCCOc2ccc(O)cc2)cc1
inactive: [1] 61.4% | [2] 62% | [3] 50.3% | [4] 71.7% | [5] 61% | [6] 32.7% | [7] 28% | [8] 83.8% | [9] 15.8% | [10] 38.4% | [11] 86.9% | [12] 73.8% | [13] 79.2% | [14] 49.5% | [15] 55.7% | [16] 26.8% | [17] 22.5% | [18] 36.4% | [19] 102%

C=C(C)[C@@H]1CC[C@]2(C(=O)N3CCN(C)CC3)CC[C@]3(C)[C@H](CC[C@@H]4[C@@]5(C)CC[C@H](O)C(C)(C)[C@@H]5CC[C@]43C)[C@@H]12
active: [1] -57.3% | [2] -73.1% | [3] -63.4% | [4] -91.6% | [5] -74.8% | [6] -86.9% | [7] -74.3% | [8] -88.5% | [9] -86.4% | [10] -83.9% | [11] -90.4% | [12] -93.2% | [13] -52% | [14] -84.8% | [15] -70.7% | [16] -67.7% | [17] -82.9% | [18] -80.9% | [19] -85.1%

COc1ccc2c(c1)oc1c(C)c3c(c(C)c12)C(=O)N(CCN1CCOCC1)C3=O
inactive: [1] 107% | [2] 100% | [3] 86.2% | [4] 93.9% | [5] 99.5% | [6] 110% | [7] 100% | [8] 93.8% | [9] 104% | [10] 102% | [11] 99.3% | [12] 99.5% | [13] 97.5% | [14] 105% | [15] 82.8% | [16] 97.5% | [17] 93.3% | [18] 96.4% | [19] 103%

C#Cc1cccc(NC(=O)c2cccc(NC(=O)CCl)c2)c1
active: [1] 4.82% [8.25 µM] | [2] -80.3% [8.25 µM] | [3] -80.5% [8.25 µM] | [4] -20.9% [8.25 µM] | [5] 8.4% [8.25 µM] | [7] -97.1% [8.25 µM] | [9] 0.864% [8.25 µM] | [10] -63.4% [8.25 µM] | [11] -7.83% [8.25 µM] | [12] -21.9% [8.25 µM] | [14] -93.7% [8.25 µM] | [15] -70.8% [8.25 µM] | [16] -93.8% [8.25 µM] | [17] -33.7% [8.25 µM] | [18] -89% [8.25 µM]
inactive: [6] 21.9% [8.25 µM] | [8] 28.1% [8.25 µM] | [13] 11.5% [8.25 µM] | [19] 37.4% [8.25 µM]

O=C1Nc2cc(Cl)ccc2/C1=C\c1c(-c2ccc(F)cc2)nc2ccccn12
inactive: [2] 41.4% | [3] 50.3% | [5] 20% | [8] 68.7% | [10] 12.5% | [13] 22.2% | [14] 22.9% | [15] 12.8% | [17] 10.6% | [18] 11.1% | [19] 28.2%
active: [1] -17.9% | [4] -23.8% | [6] -58.2% | [7] -26.4% | [9] -10.8% | [11] 4.36% | [12] -16.9% | [16] -10.9%

COc1ccc(-c2cnc3c(-c4cccc5ncccc45)cnn3c2)cc1
inactive: [1] 58.1% | [2] 15% | [4] 26.7% | [5] 19% | [6] 32.2% | [7] 30.8% | [8] 51.3% | [9] 76.8% | [10] 71.6% | [11] 43.5% | [14] 16.3% | [15] 50.6% | [16] 22.3% | [17] 54.2% | [18] 72.4% | [19] 58.1%
active: [3] -1.88% | [12] -13.1% | [13] 5.29%

Cc1ccc(C(=O)/C(=C\c2ccc([N+](=O)[O-])cc2)S(=O)Cc2ccc(F)cc2)cc1 (centres undefined)
active: [2] -3.22% | [4] -80% | [10] 7.72% | [11] -49.1% | [14] -7.84% | [15] -0.882% | [17] -34.5% | [18] -39%
inactive: [1] 18.6% | [3] 11% | [5] 19.5% | [6] 62.5% | [7] 15.4% | [8] 91.6% | [9] 28.2% | [12] 57.1% | [13] 41.2% | [16] 64.6% | [19] 17.3%

CC(c1ccccc1)C(C(=O)c1ccccc1)c1ccccc1 (centres undefined)
inactive: [1] 105% | [2] 109% | [3] 71.6% | [4] 90.6% | [5] 94.2% | [6] 91.8% | [7] 98.1% | [8] 105% | [9] 89.7% | [10] 107% | [11] 75.4% | [12] 63.9% | [13] 91% | [14] 96.3% | [15] 94.8% | [16] 98.5% | [17] 94% | [18] 82.3% | [19] 94%

O=C(/C(=C\c1ccc([N+](=O)[O-])cc1)S(=O)Cc1ccc(Cl)cc1)c1ccc(Cl)cc1 (centres undefined)
inactive: [1] 77.7% | [2] 92.7% | [3] 76.2% | [4] 52.4% | [5] 64% | [6] 90.5% | [7] 99.1% | [8] 100% | [9] 63.3% | [10] 34.8% | [11] 16.5% | [12] 93% | [13] 71.6% | [14] 53.6% | [15] 66.9% | [16] 90.7% | [17] 69.2% | [18] 40.5% | [19] 86.8%

COc1ccc(/C=C/c2nc(Nc3ccc(S(=O)(=O)NC(C)=O)cc3)c3ccccc3n2)cc1
inactive: [1] 69.5% | [2] 99.1% | [3] 72.4% | [4] 103% | [5] 85.3% | [6] 81.2% | [7] 97.3% | [8] 89.4% | [9] 45.5% | [10] 55.2% | [11] 67.2% | [12] 97.7% | [13] 78.9% | [14] 74.8% | [15] 79.3% | [16] 77.1% | [17] 25.6% | [18] 38.3% | [19] 96.1%

COc1ccc(/C=C/c2nc(Nc3ccc(S(=O)(=O)Nc4nc(C)cc(C)n4)cc3)c3ccccc3n2)cc1
inactive: [1] 71.3% | [2] 89.6% | [3] 61.3% | [4] 94.3% | [5] 75.3% | [6] 63.8% | [7] 96.8% | [8] 78.6% | [9] 47.1% | [10] 50.5% | [11] 62.2% | [12] 85.7% | [13] 75.6% | [14] 69.7% | [15] 77.5% | [16] 61.1% | [17] 20.8% | [18] 26.3% | [19] 87.4%

C=C(C)[C@@H]1CC[C@]2(C(=O)N[C@@H](Cc3ccccc3)C(=O)OC)CC[C@]3(C)[C@H](CC[C@@H]4[C@@]5(C)CCC(=O)C(C)(C)[C@@H]5CC[C@]43C)[C@@H]12
inactive: [1] 92.7% | [2] 102% | [3] 102% | [4] 101% | [5] 78% | [6] 78.8% | [7] 93.7% | [8] 104% | [9] 87.8% | [10] 94% | [11] 70.1% | [12] 87.1% | [13] 104% | [14] 85.2% | [15] 52.3% | [16] 95.2% | [17] 56.9% | [18] 73.9% | [19] 97.9%

CC(C)c1ccc(Nc2ccc3c(OCCCN4CCN(C)CC4)cccc3n2)cc1
active: [9] -67.6% | [10] -35.9% | [11] -50.3% | [17] 1.02% | [18] -70.7%
inactive: [1] 76.1% | [2] 39.2% | [3] 51.8% | [4] 48.9% | [5] 71.8% | [6] 38.8% | [7] 73.5% | [8] 71.9% | [12] 68.9% | [13] 63.7% | [14] 23.9% | [15] 62.9% | [16] 58.3% | [19] 13.7%

COc1ccc(C(=O)c2nc3ccccc3n2CC(=O)c2ccc(F)cc2)cc1
inactive: [1] 104% | [2] 68.6% | [3] 83% | [4] 89.1% | [5] 100% | [6] 190% | [7] 101% | [8] 86% | [9] 82.8% | [10] 56% | [11] 55% | [12] 59.6% | [13] 95.6% | [14] 90.5% | [15] 83.2% | [16] 88% | [17] 65.3% | [18] 94.5% | [19] 80.2%

COc1cc(/C=C\c2cc(/C=C\c3ccc(O)c(OC)c3)n(C(=O)COc3ccccc3)n2)ccc1O
inactive: [3] 11.3% | [5] 12% | [6] 15.5% | [8] 30.5% | [12] 22.7% | [13] 14.8% | [19] 18.4%
active: [1] 9.09% | [2] 7.21% | [4] -44.5% | [7] -10.3% | [9] 6.75% | [10] 9.64% | [11] -33.2% | [14] 8.81% | [15] 8.49% | [16] -28.8% | [17] 4.88% | [18] 3.23%

C=CCn1c(-c2ccc(-c3nc4ccc(C)cc4[nH]3)cc2)n[nH]c1=S
inactive: [1] 111% | [2] 96.6% | [3] 90.7% | [4] 110% | [5] 112% | [6] 92.1% | [7] 97% | [8] 102% | [9] 98% | [10] 99.2% | [11] 105% | [12] 104% | [13] 102% | [14] 101% | [15] 101% | [16] 89.5% | [17] 95.8% | [18] 98.3% | [19] 100%
